From PubChem BioAssay AID588651 (The Scripps Research Institute Molecular Screening Center, 2011)
Activity calls are given as the source filed them. No stated cut-off is given here; in the data, active means inhibition above about 65%; inactive means the rest.

These compounds were tested on Antitargets (assay: Fam108b inhibition by ABPP, late-stage follow-up, biochemical, gel-based ABPP, recombinant soluble Fam108b, HTS hits, complex proteome (AID 588651;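 further: Fam108b spiked into mouse brain membrane proteome; tested at 20 µM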)). Settings: FP-rhodamine labeling in proteome.

Compound | outcome
NC(Cc1cc(O)c(O)cc1O)C(=O)O (stereo not drawn) | inactive
C[n+]1c(-c2ccccc2)c2cc(N)ccc2c2ccc(N)cc21 | inactive
Cc1ccccc1N1C(=O)/C(=C/c2ccco2)C(=O)NC1=S | inactive
